High-throughput results deposited in PubChem BioAssay by National Center for Advancing Translational Sciences (NCATS).
Only some compounds are listed: those with a hit (about 6% of all), similar ones and a draw of the others.
Bst PK mod: Pyruvate Kinase. Potency, µM. purified pyruvate kinase, luminescence ATP production; ribose 5-phosphate activator present at AC10. actives 1.2% (n = 51,000); in the data active = potency below about 11 µM; inconclusive = mostly about 12 µM to 25 µM;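 the screen sought inhibitors and activators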;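 also: scaled between full activation by ribose 5 phosphate and full inhibition by luteolin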
ALOX15 inhib: qHTS Assay for Inhibitors of 15-hLO (15-human lipoxygenase); Potency, µM (titrated, usually from 57.1 µM), inactives show at the top dose activity change, negative = inhibition, actives largely listed as inhibitors; Polyunsaturated fatty acid lipoxygenase ALOX15 (Homo sapiens), P16050; actives 1.4% (n = 74,000); purified 15hLO-1, xylenol orange hydroperoxide absorbance; AID 887, 2007; also: nearly all actives have a fitted effect of over 55% in size
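40 nM 15hLO-1 + cpd, 15 min RT; start w/ 50 uM AA (final), 6 min RT; stop/detect w/ 200 uM XO + 300 uM Fe(II) in 50 mM H2SO4, 30 min; A573/A405. Buffer 25 mM Hepes pH 7.5, 0.01% Triton X-100. No-enzyme wells as negative control.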
Pol III holo inh: qHTS Assay for Inhibitors of DNA Polymerase III Holoenzyme System; reconstituted DNA polymerase III holoenzyme replication, biochemical; Potency, µM (highest dose often 57.1 µM), inactives show top-dose activity change, negative = inhibition; actives 0.25% (n = 71,000)
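Reconstituted *E. coli* holoenzyme (0.35 nM Pol III, 1 nM beta, 154 nM SSB, 2 nM primase) was preincubated with compound for 15 min at RT. Synthesis on 1.4 nM ssM13Gori ran 35 min, then was stopped with PicoGreen/EDTA and read as dsDNA fluorescence.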
FLuc inh: qHTS Assay for Inhibitors of Firefly Luciferase; Luciferin 4-monooxygenase (Photinus pyralis), P08659; purified firefly luciferase, luminescence, 8 min; Potency, µM (titrated, usually from 57.1 µM), for the others: top-dose activity change, negative = inhibition, usual class: inhibitors; actives 2.2% (n = 72,000); also: nearly all actives have a fitted effect of over 40% in size
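Compounds were tested as concentration series (qHTS) against purified P. pyralis luciferase with luciferin and 10 uM ATP in 50 mM imidazole pH 7.2, 50 mM KCl, 7 mM MgCl2, 0.01% Tween 20, 0.05% BSA. Luminescence was read after 8 min at ambient temperature.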
Tau filament bind: qHTS Assay for Tau Filament Binding | Microtubule-associated protein tau (Homo sapiens), P10636 | recombinant tau filaments, thioflavin S fluorescence, 15 h; filaments grown with octadecylsulfate alongside compound | Potency, µM (doses to about 57.1 µM), without a hit: at the top dose activity change, negative = inhibition | actives 2% (n = 71,000);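 also: actives lower thioflavin S fluorescence by blocking filaments or displacing dye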
Target sequence (P10636 whole entry, looked up): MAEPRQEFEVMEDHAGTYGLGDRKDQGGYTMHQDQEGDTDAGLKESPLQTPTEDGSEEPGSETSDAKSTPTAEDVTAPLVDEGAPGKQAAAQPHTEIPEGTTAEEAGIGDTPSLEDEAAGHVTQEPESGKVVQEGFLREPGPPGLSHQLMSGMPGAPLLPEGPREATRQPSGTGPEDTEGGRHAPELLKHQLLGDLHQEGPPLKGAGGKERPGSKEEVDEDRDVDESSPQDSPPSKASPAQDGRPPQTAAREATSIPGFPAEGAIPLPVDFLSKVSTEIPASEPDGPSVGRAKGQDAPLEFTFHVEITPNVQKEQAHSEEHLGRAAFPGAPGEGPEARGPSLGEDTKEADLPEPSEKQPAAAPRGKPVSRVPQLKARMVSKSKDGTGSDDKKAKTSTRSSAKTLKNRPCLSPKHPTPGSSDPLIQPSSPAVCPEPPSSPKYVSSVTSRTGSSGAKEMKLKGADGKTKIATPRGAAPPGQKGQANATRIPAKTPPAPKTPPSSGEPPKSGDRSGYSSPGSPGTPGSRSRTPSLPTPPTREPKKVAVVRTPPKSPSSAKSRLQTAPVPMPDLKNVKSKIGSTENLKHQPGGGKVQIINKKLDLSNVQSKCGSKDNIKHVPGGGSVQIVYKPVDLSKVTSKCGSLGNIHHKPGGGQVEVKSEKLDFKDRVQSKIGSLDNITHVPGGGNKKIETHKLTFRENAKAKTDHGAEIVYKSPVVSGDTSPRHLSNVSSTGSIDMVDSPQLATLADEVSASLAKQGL
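Thioflavine S fluorescence (ex 450, em 510 nm) reports filaments formed from 1 uM human tau plus 30 uM ODS over 15 h at 37 C (10 mM HEPES pH 7.4, 100 mM NaCl, 5 mM DTT); compounds displacing dye or blocking filaments lower signal.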
ERK AVP inh: qHTS Assay for Inhibitors of the ERK Signaling Pathway using a Homogeneous Screening Assay. HEK293-V1b, vasopressin-stimulated pERK AlphaScreen. AID 995, 2007. actives 0.99% (n = 72,000). Potency, µM (series often up to 57.5 µM), for inactives: at the top dose activity, negative = inhibition, actives largely listed as inhibitors; also: nearly all actives have a fitted effect of over 55% in size
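qHTS, compounds titrated on V1b-expressing HEK293 cells. Preincubation 30 min at 37C, vasopressin 25 nM for 5 min, lysis 10 min, bead incubation 5 hr at room temperature.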
* marks the source's active call; other numbers are inactive results; i = inactive; u = inconclusive; x = no result shown; [ ] = remark or other dose. Unless noted, calls follow the shape of the dose curve; as a rule, active = well fitted curve in the direction sought with a large enough effect; inconclusive = small, poorly fitted or top-dose-only effect, or another doubt; inactive = no such curve, though single readings can be large; an effect the other way counts as inactive or inconclusive. Unless noted, % is scaled to controls: 0 for no effect and ±100 for the full control effect; potency is read from the fitted curve at half-maximal effect.

SMILES	Bst PK mod	ALOX15 inhib	Pol III holo inh	FLuc inh	Tau filament bind	ERK AVP inh
CCc1cc2cc(C(=O)Nc3ccccc3F)sc2s1	>57	-14%	-6%	5µM*	152%	-13%
O=c1c(-c2ccc(Cl)cc2)nc2cnc(Oc3ccccc3)nc2n1C1CC1	x	-10%	-3%	1%[11.4 µM]	13µM*	-9%
O=c1c(-c2cccs2)nc2cnc(N3CCOCC3)nc2n1Cc1cccs1	x	-1%	-11%	1%[11.4 µM]	i	8%
O=C1CC(O)(C(F)(F)F)Oc2c1ccc1ccccc21 (configuration not stated)	x	-8%	-6%	-4%	-30%	16µM*
COc1ccc(O[C@H]2C=C[C@@H](c3ccccc3)O[C@H]2COC(=O)CC/C(C)=N\O[C@@H](C)c2cn([C@H]3COC[C@H]3O)nn2)cc1	x	6%[11.4 µM]	x	0%[11.4 µM]	x	-21%[11.5 µM]
CCOc1ccc(-c2cc(C(=O)N/N=C/c3ccc(O)c(OC)c3)[nH]n2)cc1	x	-28%	x	x	x	x
CC(=O)Nc1ccc(-c2nc3c(C)cccc3[nH]2)cc1	x	-13%	-6%	3.2µM*	2%	-4%
Brc1ccc(-c2nc3ccccc3s2)s1	u	-7%	-3%	16µM*	6%	21%
Cc1ccc(N(Cc2ccccc2)Cc2ccccc2)cc1	x	1%[11.4 µM]	-6%[11.4 µM]	2%[11.4 µM]	1%[11.4 µM]	2%[11.5 µM]
COc1ccc(-c2nc3cnc(N4CCNCC4)nc3n(Cc3cccs3)c2=O)cc1	x	-18%	-30%	1%[11.4 µM]	162%	9%
COc1ccc(-c2nc(N)nc(C)c2Oc2ccccc2Br)c(O)c1	1.9*	-22%	-2%	-1%	-21%	-14%
COc1ccccc1OCc1ccc(C(=O)Nc2ccncc2)o1	>57	-1%	-8%	-3%	-7%	16µM*
CC(C)(C)c1ccc(-c2conc2N)cc1	u	-6%	-7%	10µM*	-17%	-6%
COc1ccccc1NC(=O)N1CCN(c2cccc(C(F)(F)F)c2)CC1	x	40µM*	-7%	5%	2%	-28%
Nc1ccc(-c2nc3ccc(-c4nc5ccc(N)cc5[nH]4)cc3[nH]2)cc1	x	-12%	x	x	x	13µM*
CC(=O)c1cc2ccccc2oc1=O	x	0%[25.6 µM]	-10%[25.6 µM]	-2%[25.5 µM]	0%[25.6 µM]	-5%[25.7 µM]
CCOc1ccc(OCC)c2sc(C)nc12	3.4*	1%	-7%	1%	13%	u
CCc1cc2cc(C(=O)N3CCN(Cc4ccccc4)CC3)sc2s1	x	-7%	-2%	-22%	61%	u
Cn1cc(C(=O)c2ccc(F)cc2)cc1-c1nc2ccccc2n1C	>57	-5%	-5%	2%	12%	25µM*
CC(C)(C)N1C(=O)[C@H]2[C@H]3[C@H](O)[C@H](O)C/C(=N/OC[C@@H](O)COCc4ccco4)[C@H]3CC[C@@H]2C1=O	x	5%[11.4 µM]	x	2%[11.4 µM]	x	7%[11.5 µM]
COc1cc2c(cc1NC(=O)COC(=O)Cn1cnc3ccccc31)oc1ccccc12	x	8%	1%	16µM*	2%	-22%
CC(C)N=C=NC(C)C	x	1%	-3%	x	-1%	16%
Cc1cccc(NC(=O)c2cnc3ccccn3c2=O)c1	x	7%	-2%	0%	-7%	x
O=C(Nc1cccs1)NC1CCCC1	>57	13µM*	-2%	-4%	-12%	-3%
CC(=O)OCC1OC(C#CC(C)(C)C)C=CC1OC(C)=O (configuration not stated)	x	-6%[11.4 µM]	x	x	x	24%[11.5 µM]
SMILES	Bst PK mod	ALOX15 inhib	Pol III holo inh	FLuc inh	Tau filament bind	ERK AVP inh
CCN(CC)C(=O)c1cc2sc3ccccc3c2s1	x	25µM*	-12%	u	71%	-26%
O=C(Nc1nc(-c2ccc(S(=O)(=O)N3CCCCCC3)cc2)cs1)c1cccs1	>57	-10%	-4%	3%	85%	u
Cc1cc(C(C)(C)C)c(OCCCN2CCOCC2)c(C(C)(C)C)c1	x	10%[11.4 µM]	-11%[11.4 µM]	1%[11.4 µM]	0%[11.4 µM]	-13%[11.5 µM]
Cc1ccc(N=c2oc3cc(O)ccc3cc2C(N)=O)cc1	9.3*	u	4%	13µM*	-23%	-22%
O=C1Nc2ccc(S(=O)(=O)N3CCOCC3)c3cccc1c23	>57	4%	-4%	2%	-2%	-10%
COc1ccc(CCNC[C@H](O)c2ccc(O)cc2)cc1OC	x	7%	4%	0%	-1%	-5%
CC(C)=CCNc1ncnc2c1c(C#N)cn2[C@H]1O[C@@H](CO)[C@@H](O)[C@@H]1O	x	-3%[11.4 µM]	-12%[11.4 µM]	4%[11.4 µM]	1%[11.4 µM]	5%[11.5 µM]
COC(=O)C/C=C1\c2ccccc2[C@H](OC)[C@H]1C	x	5%[11.4 µM]	x	3%[11.4 µM]	x	4%[11.5 µM]
CCCn1c(-c2ccc(F)cc2)nc2c(NCCCN3CCOCC3)nc(C)nc21	x	-22%	-1%	x	8%	-23%
CCNc1ncc2nc(CCc3ccccc3)c(=O)n(C)c2n1	x	25µM*	1%	-12%[11.4 µM]	418%	u
Cc1cc2c(c(=O)o1)[C@@H](O)[C@H]1O[C@@H]1C2=O	x	-7%[11.4 µM]	x	1%[11.4 µM]	x	5%[11.5 µM]
Cn1c(=S)c2[nH]c(SCCN3C(=O)c4ccccc4C3=O)nc2n(C)c1=O	x	23%[11.4 µM]	-10%[11.4 µM]	2%[11.4 µM]	4%[11.4 µM]	-9%[11.5 µM]
O=C(Nc1cccnc1)c1ccc(Cl)c(S(=O)(=O)N2CCCCCC2)c1	>57	-8%	-1%	-6%	-3%	20µM*
COc1ccc(C2c3c(oc4ccc(F)cc4c3=O)C(=O)N2CCN2CCOCC2)cc1OC (configuration not stated)	x	-5%	-3%	-2%	-7%	x
COc1ccc(CNc2ncncc2-c2cccc(NS(C)(=O)=O)c2)c(OC)c1	x	-15%	-4%	-1%[2.29 µM]	-24%	-33%
COCCn1c(=O)c(-c2ccc(F)cc2)nc2cnc(N(C)C)nc21	x	-14%	-7%	-1%[11.4 µM]	16%	22%
Cc1cc2n(n1)C(c1ccco1)Nc1ccccc1-2 (configuration not stated)	9.5*	u	-9%	-21%	23%	13%
CCCCCCC#CC1C=CC(Oc2ccc(C=O)cc2)C(CO)O1 (configuration not stated)	x	-5%[11.4 µM]	x	x	x	12%[11.5 µM]
CN(C)c1ccc(O)c2c1C[C@@H]1C[C@H]3C(N(C)C)C(=O)C(C(N)=O)=C(O)[C@@]3(O)C(=O)C1=C2O (some centres not stated)	x	2%	x	x	x	-14%
O=S(=O)(O)c1cc(N=Nc2cccc3ccccc23)c(O)c2ncccc12	x	11%[11.4 µM]	-13%[11.4 µM]	-6%[11.4 µM]	u	-17%[11.5 µM]
O=C1CN(C(=O)COC(=O)CCC(=O)c2ccc3c(c2)OCCO3)c2ccccc2N1	x	-1%	7%	20µM*	13%	-27%
Cc1ccc(N=Nc2c(O)c(S(=O)(=O)O)cc3cc(S(=O)(=O)O)ccc23)c(C)c1	x	6%[11.4 µM]	-15%[11.4 µM]	-18%[11.4 µM]	-9%[11.4 µM]	-6%[11.5 µM]
